Sampled rows, rich in hits. Any-hit rate of the full collection: about 4.1%.
DAX1 inh-1 – DAX1 (NR0B1) inhibition, primary screen | AID 652010 | HEK293T StAR-luciferase reporter, SF-1/DAX-1 repression relief | inhibition, % at 6.8 µM | hit rate 1.1% among 370,000;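 active = inhibition above the mean over all tested compounds plus 3 SD, cut at about 3.6% in these data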;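 also: 0% = DAX-1 cells with DMSO and 100% = cells lacking DAX-1 with DMSO; higher inhibition means more luminescence from relief of DAX-1 repression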
hcDAF12 agonist – H. contortus DAF-12 activation, primary screen; HEK293 hcDAF-12 lit1-tk-luc reporter, luminescence; 0% DMSO, 100% Δ7-dafachronic acid; activation, % at 6.8 µM; hit rate 1.4% among 370,000;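 active = activation above the mean of all tested compounds plus 3 SD, cut at about 5.5% in these data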;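 also: 100% = response to 3 µM Δ7-dafachronic acid high control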
ssDAF-12 act – S. stercoralis DAF-12 activation, primary screen; HEK293 ssDAF-12/GRIP1 lit1-tk-luc reporter, luminescence; % of 3 µM dafachronic acid response; activation, % at 6.8 µM; hit rate 1% among 370,000;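 active = activation above the mean over all tested compounds plus 3 SD, cut at about 0.9% in these data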;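 also: 0% = DMSO-only wells and 100% = 3 µM delta7-dafachronic acid wells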
hgDAF-12 ag – activates the H. glycines DAF-12 receptor ligand-binding domain; HEK293 GAL4-hgDAF12 UAS-luciferase reporter, agonist luminescence; normalized to butyrate control; activation, % at 6.8 µM; hit rate 1.8% among 370,000;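 active = activation above a cutoff set at the mean of all screened compounds plus 3 SD, cut at about 10% in these data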;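 also: 0% = DMSO wells and 100% = sodium butyrate wells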
DAX1 inh-2 – inhibitors of human orphan nuclear receptor DAX1 (NR0B1); P51843; HEK293 Gal4-DAX1 luciferase reporter, luminescence; inhibition, % at 6.75 µM; hit rate 0.99% among 340,000; AID 504766;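 active = inhibition above the mean over all tested compounds plus 3 SD, cut at about 4.2% in these data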;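 also: 0% = DAX1-transfected cells with DMSO and 100% = empty-vector control cells with DMSO; inhibition shows as a rise in luminescence from relieved DAX1 repression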
Target sequence (P51843 207-470 limits assumed): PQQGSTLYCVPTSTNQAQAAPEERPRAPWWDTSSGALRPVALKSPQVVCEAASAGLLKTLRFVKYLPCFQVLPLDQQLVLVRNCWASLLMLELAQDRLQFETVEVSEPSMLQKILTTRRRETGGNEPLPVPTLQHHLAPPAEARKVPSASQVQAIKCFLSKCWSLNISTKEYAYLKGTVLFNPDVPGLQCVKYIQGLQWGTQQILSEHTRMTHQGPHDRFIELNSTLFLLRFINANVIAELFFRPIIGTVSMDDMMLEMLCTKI
* = called active by the depositor; . = no result shown.

SMILES	DAX1 inh-1	hcDAF12 agonist	ssDAF-12 act	hgDAF-12 ag	DAX1 inh-2
CCOc1ccc(N=C(/C(C(=O)C(=O)N2CCOCC2)=C(\O)c2ccccc2)c2ccccc2)cc1	2	4	0	12*	4
N#CCCN/N=C(/Cc1nc2ccccc2[nH]1)c1cccc(Cl)c1	0	4	1.3*	1	0
COc1cccc(NC(=O)C2(C)CCN2C(=O)CCc2ccc(Cl)cc2Cl)c1 (stereo unspecified)	0	-2	1.6*	0	.
COc1ccc2ccccc2c1C=Nn1c(-c2cc(-c3ccccc3)n[nH]2)n[nH]c1=S	0	-1	0	0	.
COc1ccccc1CC(=O)c1ccc(OCc2ccccc2)cc1	0	-1	-2	2	1
O=C(c1ccccc1)c1nn(-c2ccc(Cl)cc2)cc1C(=O)c1cc2ccccc2oc1=O	1	4	1.1*	-1	1
COc1ccc(-n2c(COc3ccccc3)nnc2SCC(=O)Nc2ccc3c(c2)OCCO3)cc1	-1	-1	-1	-1	.
COc1ccc(C(=O)COC(=O)c2cc(=O)[nH]c3ccccc23)c(OC)c1	4	3	1.0*	5	0
Cc1ccc(CSc2nnc(-c3ccccn3)n2Cc2cccs2)cc1	-1	-2	-1	1	.
c1ccc2sc(NC3=NCN(C4CCCCCC4)CN3)nc2c1	0	3	1.5*	1	-1
O=C(CN1C(=O)NC2(CCCC2)C1=O)NCCN1C(=O)S/C(=C\c2ccccc2F)C1=O	1	1	0	2	0
Brc1ccccc1-n1nnc(-c2cnc3ccccc3c2)n1	5.2*	17*	3.5*	13*	1
COC(=O)c1c(NC(NC(=O)c2ccccc2)(C(F)(F)F)C(F)(F)F)sc2c1CCN(C)C2	1	3	0	-2	-1
CCOC(=O)CC[C@H]1CC[C@]2(CCCN(C(=O)c3ccco3)C2)O1	0	0	-1	0	.
Cc1ccccc1NS(=O)(=O)c1nnc(NC(=O)c2ccccc2C)s1	1	6.2*	0	0	2
C/C(=N\NC(=O)C1CC1)c1ccc(NC(=O)c2ccc(Br)o2)cc1	2	3	-1	8	.
CCOc1ccc(S(=O)(=O)N2CCC(C(=O)NCCc3ccc(S(N)(=O)=O)cc3)CC2)cc1	0	-1	-1	4	0
COc1ccccc1N1CCN(/N=C/c2cc(OC)c(OC)c(OC)c2)CC1	0	-1	-2	-2	2
CSCc1c(C(=O)Nc2ccc3c(c2)OCO3)oc2ccccc12	0	3	0	1	-1
O=C(O)C1=C(C(=O)Nc2ccc(F)c(Cl)c2)CCCC1	1	0	0	0	1
Cc1ccsc1C(C(=O)NC(C)(C)C)N(C(=O)c1csnn1)c1ccccc1 (stereo unspecified)	0	1	-1	-6	1
CC(=NNC(=O)c1ccncc1)c1ccccc1Cl	0	0	-1	2	0
O=C(NNc1nc2ccccc2s1)C1CC1	0	3	1	1	0
Cc1oc2c(C)c(O)ccc2c(=O)c1-c1nncn1-c1ccccc1	0	2	-1	5	7.1*
CCCCCCCC(=O)N[C@H]1CC[C@@]23CCCN2C(=O)CCC[C@H]3[C@H]1C	.	0	-2	-1	.
SMILES	DAX1 inh-1	hcDAF12 agonist	ssDAF-12 act	hgDAF-12 ag	DAX1 inh-2
Cc1ccc(NC(=O)c2ncc(Cl)c(Cl)c2Cl)cc1C	0	5.9*	0	5	3
CC(=O)c1csc(Nc2ccccc2Cl)n1	0	1	-1	7	8.7*
Cc1cc(OCCN2CCOCC2)ccc1[N+](=O)[O-]	2	5	0	4	0
CCCCCCOc1ccc(C(CC(N)=O)C(=O)O)cc1 (stereo unspecified)	0	-1	0	-2	4.4*
CCOC(=O)c1c(NC(=O)CSc2nc3ccccc3c(=O)n2-c2ccccc2)sc(C(C)=O)c1C	0	-2	-1	2	-3
O=C(NNC(=O)c1ccccc1O)c1ccc(Br)cc1	0	-1	-1	5	7.4*
CCOn1c(=O)c(-c2ccc(F)cc2)[n+]([O-])c2ccccc21	0	1	-1	-2	4.8*
COc1ccc2c(C)cc(SCC(=O)c3ccc4c(c3)OCO4)nc2c1	0	4	3.4*	5	-1
O=C(O)CCC(=O)/C=C/c1ccccc1	-1	-2	-1	1	2
CC1Sc2ccc(C(=O)Nc3ccccc3OC(F)F)cc2NC1=O (stereo unspecified)	4.3*	0	-1	6	1
O=C(Nc1ccc2c(c1)CCC2)c1ccc(Br)o1	2	5.8*	0	13*	3
COc1cccc(NC(=S)N(CCCN2CCCC2)Cc2cccn2Cc2ccc(Cl)cc2)c1	.	.	.	.	4.4*
O=C(Nc1ccc(Cl)cc1)C1C2CCCCC21 (stereo unspecified)	1	3	1.2*	12*	1
Cc1nn(Cc2cccc(F)c2)c(C)c1NC(=O)c1ccc(COc2ccccc2Cl)cc1	-1	-4	-3	-6	-3
COCCN=C1S/C(=C\c2cc(C)n(-c3ccc(F)cc3F)c2C)C(=O)N1C	.	5.7*	0	4	.
CCOC(=O)[C@]12CCCCC/C=C\1N(CCc1ccc(Cl)cc1)C(=O)[C@H]2CC(=O)NCC12CC3CC(CC(C3)C1)C2	0	-2	-2	-3	.
CCOc1ccc(NC(=S)NCc2ccc3c(c2)OCO3)cc1	0	0	0	0	5.5*
CC(=O)c1ccccc1NC(=O)c1ccc2c(c1)NC(=O)C(C)S2 (stereo unspecified)	3	2	-1	2	-1
O=C(CCCOc1ccc(Cl)cc1Cl)N1CCCc2ccccc21	0	0	-1	-2	-1
Cc1nnc2n(c1=O)N=C(c1ccc(Cl)cc1)CS2	2	6.0*	0	8	-1
CCCOc1ccc(-c2nnc(-c3cccs3)o2)cc1	2	4	0	10*	2
CN(C(=O)c1cc(-c2ccc3c(c2)OCO3)on1)c1ccccc1	1	3	0	11*	3
Cc1onc(C(=O)N2CCN(C(c3ccccc3)c3ccccc3)CC2)c1Br	.	3	-1	2	.
Cc1ccc(NC(=O)CSCC(=O)NCc2ccco2)cc1	0	-2	-1	1	0
CSc1nc2c(=O)[nH]cnc2s1	0	1	-1	2	.
O=C(NCCNC(=O)c1ccccc1Br)c1cccnc1	1	-1	-1	-3	0

Screening results: PubChem, The Scripps Research Institute Molecular Screening Center
